RORg inh = qHTS for inhibitors of ROR gamma transcriptional activity; Nuclear receptor ROR-gamma (Mus musculus), P51450; Drosophila S2 Gal4-RORgamma UAS-luciferase reporter, 20 h; Potency, µM (highest dose often 53.6 µM), most hits filed as inhibitors; actives 5.4% (n = 310,000); also: nearly all actives have a fitted effect of over 60% in size
Target sequence (P51450 whole entry, looked up, the tested form may be a part): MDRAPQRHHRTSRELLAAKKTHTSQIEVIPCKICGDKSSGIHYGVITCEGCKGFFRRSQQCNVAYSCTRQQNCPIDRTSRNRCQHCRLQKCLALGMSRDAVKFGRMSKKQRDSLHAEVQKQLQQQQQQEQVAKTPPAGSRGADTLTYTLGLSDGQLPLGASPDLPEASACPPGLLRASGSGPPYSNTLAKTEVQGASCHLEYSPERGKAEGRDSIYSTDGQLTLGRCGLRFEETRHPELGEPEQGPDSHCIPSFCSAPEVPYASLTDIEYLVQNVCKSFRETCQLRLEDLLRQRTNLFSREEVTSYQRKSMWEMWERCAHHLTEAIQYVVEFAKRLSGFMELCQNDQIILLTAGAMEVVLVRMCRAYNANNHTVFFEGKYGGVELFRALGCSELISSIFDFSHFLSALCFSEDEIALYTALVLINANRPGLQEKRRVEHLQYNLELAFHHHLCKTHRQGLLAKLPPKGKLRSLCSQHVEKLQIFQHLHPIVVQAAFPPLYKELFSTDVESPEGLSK
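Stably transfected Drosophila Schneider cells are the test system, with ROR gamma fused to Gal4 and luciferase under UAS control; luminescence is read after 20 hr of 700 uM copper sulfate induction at ambient temperature.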
VP16 counter = VP16 counterscreen qHTS for inhibitors of ROR gamma transcriptional activity | Drosophila S2 Gal4-VP16 UAS-luciferase, luminescence, 20 h | Potency, µM (highest dose often 53.6 µM), usual class: inhibitors | actives 3.5% (n = 310,000) | AID 2546, 2010;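 also: Gal4-VP16 expression switched on by copper sulfate through the metallothionein promoter; nearly all actives have a fitted effect of over 50% in size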
KinaseGlo FLuc = Counterscreen for Luciferase (Kinase-Glo TM) Inhibition; Luciferin 4-monooxygenase (Photuris pensylvanica), Q27757; Kinase-Glo luciferase, ATP luminescence, 8 min; Potency, µM (series often up to 38.3 µM), hits mostly inhibitors; actives 0.28% (n = 200,000); AID 1379, 2008; also: nearly all actives have a fitted effect of over 60% in size
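Inhibition of Kinase-Glo luciferase light generation was assessed at 10 uM ATP in pH 7.2 imidazole buffer, with luminescence measured after eight minutes at ambient temperature.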
Large screens that a line does not name were inactive. A selection: hits, their analogues and other compounds. The true share with any hit is near 6.2%. Calls follow the shape of the dose curve; as a rule, active = well fitted curve in the direction sought with a large enough effect; inconclusive = small, poorly fitted or top-dose-only effect, or another doubt; inactive = no such curve, though single readings can be large; an effect the other way counts as inactive or inconclusive.

Fc1ccc(C2CC(c3cccs3)=NN2C(=S)Nc2ccccc2)cc1 (stereo unspecified)	RORg inh 7.9µM
CCCNC(=O)OC[C@@H]1O[C@H](CCO/N=C(\C)CCN2CCCc3nc(C)c(C)cc32)C=C[C@@H]1Oc1ccc(OC)cc1	none (no result: KinaseGlo FLuc)
O=c1c2ccccc2[nH]c(=S)n1CCN1CCN(Cc2ccccc2)CC1	RORg inh 35µM, VP16 counter inconclusive
CCn1c(-c2cc(-c3ccccc3)sc2N)n[nH]c1=S	RORg inh 4µM, VP16 counter 13µM (no result: KinaseGlo FLuc)
S=c1[nH]nc(-c2ccccc2)n1/N=C/c1cccs1	RORg inh 3.98µM
O=C(N/N=C/c1ccccc1)c1[nH]c2ccc(Br)cc2c1-c1ccccc1	RORg inh inconclusive, VP16 counter inconclusive
CC(C)CCc1noc(CN2CCC(C(=O)N3CCOCC3)CC2)n1	none (no result: KinaseGlo FLuc)
COc1ccc(-c2nn(-c3ccccc3)cc2/C=N/NC(=O)c2cccc(S(=O)(=O)Nc3ccccc3OC)c2)cc1	RORg inh 1.26µM, VP16 counter 1.26µM
NCCCCCCNS(=O)(=O)c1ccc2c(Cl)cccc2c1	RORg inh inconclusive, VP16 counter 28µM
COc1cc2nc(CN3CCC(Cc4ccccc4)CC3)[nH]c(=O)c2cc1OC	RORg inh 11.2µM
CCN(Cc1cc(=O)n2cc(Cl)c(C)c(Cl)c2n1)Cc1nc2ccccc2c(=O)[nH]1	RORg inh 12.6µM, VP16 counter inconclusive
FC(F)(F)c1ccccc1NC(=S)Nc1cccc(Cl)c1	RORg inh inconclusive
CCN(CC(=O)NC1CC1)S(=O)(=O)c1ccc(OC)cc1	none (no result: KinaseGlo FLuc)
Cn1c(SCC(=O)O)nnc1-c1cccc(NC(=O)c2cccc3ccccc23)c1	none (no result: KinaseGlo FLuc)
CCn1ncc(NC(=S)Nc2ccc3c(c2)OCO3)c1C(N)=O	none
CCC(C)(C)NC(=O)C(c1cccn1C)N(Cc1ccc(OC)cc1)C(=O)Cn1nnc2ccccc21 (stereo unspecified)	VP16 counter inconclusive
CCOc1cc(C(=O)Nc2cnccn2)cc(OCC)c1OCC	none
CCOc1cc2[nH]c(=S)n(CCCCC(=O)NCc3ccco3)c(=O)c2cc1OCC	none (no result: VP16 counter)
Cc1noc(C)c1-c1nccc(NCc2ccccc2)n1	none (no result: KinaseGlo FLuc)
COc1cc(/C=N/NC2=NC(C)(C)Cc3ccccc32)cc(OC)c1OC	none
O=C(N/N=C/C=C\c1ccccc1[N+](=O)[O-])c1cc(-c2ccc3ccccc3c2)n[nH]1	RORg inh 3.16µM, VP16 counter 4.47µM
COc1cc(CCC(=O)Oc2ccc(C(C)=O)cc2)cc(OC)c1OC	none
COc1ccccc1-c1cc(C(=O)N/N=C/C=C/c2ccccc2[N+](=O)[O-])c2ccccc2n1	RORg inh 8.9µM, VP16 counter 11µM
CC(C)c1ccc(/C=C(\c2nc3ccccc3[nH]2)S(=O)(=O)c2ccccc2)cc1	RORg inh inconclusive, VP16 counter inconclusive
Cc1onc(-c2ccccc2Cl)c1C(=O)O/N=C(\N)c1ccccc1	RORg inh 14µM, VP16 counter 6.3µM (no result: KinaseGlo FLuc)
O=C(NCc1ccccn1)C(=O)NCC1OCCN1S(=O)(=O)c1ccc([N+](=O)[O-])cc1 (stereo unspecified)	none (no result: KinaseGlo FLuc)
Cn1c(=O)c2c(nc(NN=C3CCCC3)n2C)n(C)c1=O	none (no result: KinaseGlo FLuc)
O=[N+]([O-])c1ccc(NC(=S)NCCc2ccccc2)cc1	none
COc1ccc(NC(=O)CSc2nc(SC)ns2)cc1	none (no result: KinaseGlo FLuc)
COc1cccc(CNC(=O)N2CCN(S(=O)(=O)c3ccc(C)cc3)CC2)c1	none (no result: KinaseGlo FLuc)
CN1CCN(CCn2c(=S)[nH]c3ccccc3c2=O)CC1	none (no result: KinaseGlo FLuc)
Cc1cccc(C)c1NC(=O)COn1nnc2ccc(C(F)(F)F)cc21	none
CC(C)NC(=O)CSc1nnc(-c2ccc3ncccc3c2)n1C	none (no result: KinaseGlo FLuc)
CC1=C/C(=N\NC(=O)c2cccs2)CC(C)(C)C1	RORg inh 6.31µM, VP16 counter 11.2µM
Cc1cc(-c2ccc([N+](=O)[O-])cc2)nc2ccccc12	none
COC(=O)N/N=C(\C)c1ccc(OC(F)F)cc1	none
CCCCCCCCC[n+]1cccc2c3ccccc3ccc21	RORg inh 8.91µM, VP16 counter 2.51µM
CCCCCCCC/C=C\C/C=C\C/C=C\CCCC(=O)NCCO	none
Cn1c(=O)c2[nH]c(N/N=C(/C#N)C(N)=O)nc2n(C)c1=O	none (no result: KinaseGlo FLuc)
CCC(C)c1ccc(NC(=S)Nc2ccc(OC)c(OC)c2)cc1 (stereo unspecified)	RORg inh inconclusive
Cn1c(=O)c([N+](=O)[O-])c(NCC2CCCO2)c2ccccc21 (stereo unspecified)	none (no result: KinaseGlo FLuc)
COc1ccc(OC)c(S(=O)(=O)N(C)CC(=O)Nc2ccc3c(c2)OCO3)c1	RORg inh inconclusive
O=C(O)c1ccccc1NC(=S)NC(=O)c1sc2ccccc2c1Cl	none
CN(C)CCCNc1cc(C(C)(C)C)nc2c(-c3ccccc3)cnn12	RORg inh 1.4µM, VP16 counter 2.5µM (no result: KinaseGlo FLuc)
CSc1ccccc1OCc1cc(C(=O)NCCCn2nc(C)cc2C)no1	none (no result: KinaseGlo FLuc)
CCN1C(=O)[C@@H]2[C@H]3C(=CC[C@H]2C1=O)C(=O)[C@H]1OC1[C@H]3O (stereo partly specified)	RORg inh 2µM, VP16 counter inconclusive (no result: KinaseGlo FLuc)

Compound activity deposited in PubChem by National Center for Advancing Translational Sciences (NCATS).
